Measured values published in the supplement of paper PMC10981050.
“And” between values parts separate entries of the source, which are not always exact repeats. Identical values can stand only once. Counter-ions that a name gives are not always drawn.

What was measured:
Experiment in all cases: cell viability relative to vehicle control; higher = less cytotoxic
Conditions in all cases: 10 µM
[1] = system: K562
Outline: (§1)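 CRISPR-edited mutant clones and isogenic wild-type clones from four leukaemia lines were screened against Selleck bioactive, kinase and epigenetic probe libraries, with identity-inconsistent compounds excluded. Each compound was acoustically dispensed at a single 10 µM dose into 384-well plates holding 2000 cells in 50 µL medium per well. After 48 h the supernatant was removed and CellTiter-Glo luminescence was read. Viability was expressed as percent of the on-plate vehicle control and analysed in Genedata Screener.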

[2] = system: MARIMO
Outline: as §1

[3] = system: MOLM14
Outline: as §1

[4] = system: OCI-AML2
Outline: as §1

| SMILES | cell viability ([1]; SRSF2 genotype: SRSF2 P95H/wt) | cell viability ([1]; SRSF2 genotype: SRSF2 wt/wt) | cell viability ([2]; SRSF2 genotype: SRSF2 P95H/wt) | cell viability ([2]; SRSF2 genotype: SRSF2 wt/wt) | cell viability ([3]; SRSF2 genotype: SRSF2 P95H/wt) | cell viability ([3]; SRSF2 genotype: SRSF2 wt/wt) | cell viability ([4]; SRSF2 genotype: P95H/wt) | cell viability ([4]; SRSF2 genotype: wt/wt) |
| --- | --- | --- | --- | --- | --- | --- | --- | --- |
| NS(=O)(=O)c1ccc(NC(=S)N2CCN(CC=Cc3ccccc3)CC2)cc1 | 85.3% and 88.8% | 93.5% | 83.5% | 76.7% | 95.3% | 99.2% | 64.5% | 76.5% |
| Cn1nnc(-c2ccc(-c3ccc(N4C[C@H](CO)OC4=O)cc3F)cn2)n1 [Tedizolid] | 87.1% and 82.2% | 83.3% | 77.3% | 88.1% | 89.4% | 85.5% | 79.9% | 81.6% |
| C[C@H]1O[C@@H](n2cc(F)c(=O)[nH]c2=O)[C@H](O)[C@@H]1O [Doxifluridine] | 102% and 95% | 92.1% | 100% | 104% | 96.5% | 105% | 97.3% | 99.7% |
| Fc1ccc(C(c2ccc(F)cc2)N2CCN(C/C=C/c3ccccc3)CC2)cc1 [Flunarizine 2HCl] | 67.8% and 82.2% | 72.8% | 50.4% | 37.9% | 46.8% | 60.7% | 28.7% | 26.7% |
| CC1(C)S[C@@H]2[C@H](NC(=O)[C@H](C(=O)O)c3ccsc3)C(=O)N2[C@H]1C(=O)O [Ticarcillin sodium] | 95.6% and 98.8% | 104% | 101% | 95.7% | 96.3% | 101% | 98.2% | 89.6% |
| CC(=O)O[C@]1(C(C)=O)CC[C@H]2[C@@H]3C[C@H](C)C4=CC(=O)C=C[C@]4(C)[C@@]3(F)[C@@H](O)C[C@@]21C [Fluorometholone Acetate] | 93.4% and 95.3% | 85.4% | 96.4% | 105% | 97.6% | 93.5% | 99.5% | 113% |
| CN(CC(=O)N(Cc1ccc(C2CCCCC2)cc1)c1ccc(C(=O)O)cc1)S(=O)(=O)c1c(F)c(F)c(F)c(F)c1F | 10.6% and 6.35% | 7.31% | 10.3% | 2.43% | 0.37% | 0.15% | 0.12% | 0.08% |
| C#CC[C@H](c1nc2cc(Cl)ccc2c(=O)n1Nc1ccccc1)N(CCCN)C(=O)c1cccc(Cl)c1F | 0.47% and 0.44% | 0.4% | 0.46% | 0.55% | 0.39% | 0.42% | 0.41% | 0.45% |
| COc1cnc(NS(=O)(=O)c2ccc(N)cc2)nc1 [Sulfameter (Bayrena)] | 98.4% and 101% | 98.9% | 106% | 96% | 105% | 102% | 115% | 99% |
| O=c1c(N=Nc2nccs2)c(-c2ccccc2)[nH]n1-c1nc(-c2ccccc2)cs1 | 88.4% and 89.2% | 88.4% | 94.2% | 106% | 92.9% | 95.9% | 103% | 105% |
| CC(=O)OCC(=O)[C@@]1(O)CC[C@H]2[C@@H]3CCC4=CC(=O)C=C[C@]4(C)[C@H]3[C@@H](O)C[C@@]21C [Prednisolone acetate (Omnipred)] | 87.3% and 81.8% | 84.8% | 86.1% | 84% | 80.5% | 80.3% | 73.3% | 87% |
| CC(=O)Oc1ccccc1C(=O)Nc1ncc([N+](=O)[O-])s1 [Nitazoxanide (Alinia, Annita)] | 78.4% and 85.8% | 78.4% | 94.8% | 90.9% | 92.5% | 89.7% | 87.5% | 85.5% |
| CCn1cc(C(=O)O)c(=O)c2cc(F)c(N3CCN(C)CC3)cc21 [Pefloxacin Mesylate Dihydrate] | 83.5% and 78% | 80.7% | 88% | 94.2% | 87.7% | 92.1% | 90.9% | 94.8% |
| COc1ccc2cc(C(=O)O)ccc2c1 [6-Methoxy-2-naphthoic acid] | 108% and 98.7% | 94.2% | 92% | 99.7% | 88.6% | 93.8% | 89.4% | 92.4% |
| C=CC(=O)N1CC/C(=C\c2ccc(F)c([N+](=O)[O-])c2)C(=O)/C(=C/c2ccc(F)c([N+](=O)[O-])c2)C1 | 2.41% and 0.35% | 0.44% | 0.25% | 0.39% | 0.29% | 0.29% | 0.26% | 0.35% |
| CN(C)CC/C=C1/c2ccccc2COc2ccc(CC(=O)O)cc21 [Olopatadine hydrochloride (Opatanol)] | 105% and 106% | 102% | 101% | 114% | 107% | 104% | 95.4% | 105% |
| O=C(O)/C=C/c1ccc(O)c(O)c1 [Caffeic acid] | 99.1% and 100% | 94.3% | 94.2% | 105% | 97.7% | 101% | 76.2% | 92.7% |
| N=C(N)NC(=N)N1CCOCC1 [Moroxydine HCl] | 99.7% and 100% | 91.8% | 97.6% | 101% | 95.8% | 99.5% | 98.1% | 93.8% |
| CCCCNc1ncc(C(=O)NCc2ccc(-n3ccnc3)cc2)c(NC2CCC(O)CC2)n1 (configuration not stated) | 84.4% | 72.8% | 73% | 83.9% | 25.6% | 20.8% | 48.4% | 52.1% |
| O=c1[nH]cnc2c1ncn2[C@@H]1O[C@H](CO)[C@@H](O)[C@H]1O [Inosine] | 114% and 107% | 121% | 102% | 118% | 99.7% | 111% | 98.3% | 114% |

| SMILES | cell viability ([1]; SRSF2 genotype: SRSF2 P95H/wt) | cell viability ([1]; SRSF2 genotype: SRSF2 wt/wt) | cell viability ([2]; SRSF2 genotype: SRSF2 P95H/wt) | cell viability ([2]; SRSF2 genotype: SRSF2 wt/wt) | cell viability ([3]; SRSF2 genotype: SRSF2 P95H/wt) | cell viability ([3]; SRSF2 genotype: SRSF2 wt/wt) | cell viability ([4]; SRSF2 genotype: P95H/wt) | cell viability ([4]; SRSF2 genotype: wt/wt) |
| --- | --- | --- | --- | --- | --- | --- | --- | --- |
| CC1=C[C@H]2[C@@H](CC1)[C@H](C)CC[C@H]2[C@@H](C)C(=O)O [Dihydroartemisinic acid] | 99.8% and 91.7% | 99.6% | 101% | 104% | 94.6% | 101% | 98.5% | 109% |
| CC1(C)CC[C@]2(C(=O)O)[C@H](O)C[C@]3(C)C(=CC[C@@H]4[C@@]5(C)CC[C@H](O)[C@@](C)(C=O)[C@@H]5CC[C@]43C)[C@@H]2C1 [Quillaic acid] | 96.1% and 95.3% | 82.9% | 95% | 104% | 84.6% | 91.7% | 98.9% | 96.8% |
| OC[C@H]1O[C@@H](Oc2c(O)cc(O)cc2/C=C/c2ccc(O)cc2)[C@H](O)[C@@H](O)[C@@H]1O [Astragalus polyphenols] | 91% and 89.8% | 88.5% | 82.9% | 96.1% | 67.9% | 80.4% | 76.8% | 84.5% |
| CC1(C)[C@@H](O[C@H]2O[C@H](C(=O)O)[C@@H](O)[C@H](O)[C@H]2O[C@@H]2O[C@H](C(=O)O)[C@@H](O)[C@H](O)[C@H]2O)CC[C@]2(C)[C@H]3C(=O)C=C4[C@@H]5C[C@@](C)(C(=O)O)CC[C@]5(C)CC[C@@]4(C)[C@]3(C)CC[C@@H]12 [Diammonium Glycyrrhizinate] | 98.9% and 104% | 99.1% | 101% | 99.7% | 100% | 103% | 101% | 114% |
| CCOC(=O)c1cc2ccccc2oc1=O [Ethyl Coumarin-3-carboxylate] | 96.8% and 96.2% | 92.9% | 94.3% | 97.2% | 88.7% | 98% | 95% | 96.8% |
| C[C@H]1C[C@H]2[C@@H]3CCC4=CC(=O)C=C[C@]4(C)[C@H]3C(=O)C[C@]2(C)[C@@]1(O)C(=O)CO [Betapar (Meprednisone)] | 98.4% and 97.3% | 93% | 101% | 106% | 105% | 105% | 89% | 104% |
| OC[C@H]1O[C@@](CO)(O[C@H]2O[C@H](CO)[C@@H](O)[C@H](O)[C@H]2O)[C@@H](O[C@H]2O[C@H](CO)[C@@H](O)[C@H](O)[C@H]2O)[C@@H]1O [Melezitose] | 107% and 99.6% | 104% | 99% | 111% | 102% | 104% | 96.3% | 114% |
| CC(=O)N1CCN(CCOc2ccc(C3CCN(C4=Nn5c(nnc5C(F)(F)F)CC4)CC3)cc2)CC1 | 68.5% and 73% | 71.5% | 60.6% | 57.4% | 53.5% | 53.2% | 49.8% | 59.7% |
| CC(C)c1cc2c(c(O)c1O)[C@@]13CCCC(C)(C)[C@@H]1C[C@@H]2OC3=O [Carnosol] | 43.3% and 33.8% | 61.7% | 4.39% | 0.77% | 6.11% | 5.25% | 5.94% | 1.96% |
| CCCC(=O)O[C@]1(C(=O)COC(C)=O)CC[C@H]2[C@@H]3C[C@H](F)C4=CC(=O)C=C[C@]4(C)[C@@]3(F)[C@@H](O)C[C@@]21C [Difluprednate] | 96.9% and 99% | 99.4% | 102% | 100% | 91.2% | 92.1% | 109% | 107% |
| Cc1csc(-c2nnc(Nc3ccc(Oc4ncccc4-c4ccnc(N)n4)cc3)c3ccccc23)c1 | 67.2% and 86.6% | 81.4% | 91.6% | 77.7% | 53.3% | 30.5% | 38.5% | 33.4% |
| C[C@@]12C[C@@]3(O)O[C@@H](O1)[C@]1(COC(=O)c4ccccc4)[C@H]3C[C@@]12O[C@@H]1O[C@H](CO)[C@@H](O)[C@H](O)[C@H]1O [Paeoniflorin] | 100% and 109% | 102% | 101% | 101% | 107% | 111% | 112% | 97.3% |
| CN(C)C(=O)c1cc2cnc(Nc3ccc(N4CCNCC4)cn3)nc2n1C1CCCC1 [Ribociclib (LEE011)] | 96.4% and 111% | 110% | 68% | 64.7% | 54.2% | 46% | 62% | 57% |
| CC[C@@H]1C(=O)N(C)c2cnc(Nc3ccc(C(=O)N[C@H]4CC[C@H](N5CCN(CC6CC6)CC5)CC4)cc3OC)nc2N1C(C)C [BI6727 (Volasertib)] | 3.41% and 6.94% | 9.46% | 12.2% | 16.7% | 3.23% | 0.61% | 4.52% | 11.5% |
| Cc1cc(C(C)(C)C)cc(C)c1CC1=NCCN1 [Xylometazoline HCl] | 92.4% and 97.6% | 99.5% | 95.4% | 105% | 102% | 103% | 93.4% | 99.7% |
| NC(=O)c1cccc(N)c1 [INO-1001 (3-Aminobenzamide)] | 96.6% and 95.7% | 94.7% | 99.5% | 97.8% | 100% | 96.6% | 94.7% | 98.8% |
| COc1cc(C(=O)NC2CCN(C)CC2)ccc1Nc1ncc2c(n1)N(C1CCCC1)CC(F)(F)C(=O)N2C | 24.5% and 48.3% | 44.6% | 31.6% | 26.3% | 15% | 5.38% | 4.16% | 9.85% |
| CCC(=O)N1CCN(c2ccc(-n3c(=O)ccc4cnc5ccc(-c6cnc7ccccc7c6)cc5c43)cc2C(F)(F)F)CC1 [Torin 1] | 46.8% and 45.3% | 46.4% | 64.6% | 61.4% | 39.8% | 36.2% | 41.5% | 39.9% |
| C[C@H]1O[C@@H](O[C@H]2CC[C@@]3(C)[C@@H](CC[C@]4(C)[C@@H]3C=CC3=C5CC(C)(C)CC[C@]5(CO)[C@@H](O)C[C@]34C)[C@]2(C)CO)[C@H](O[C@@H]2O[C@H](CO)[C@@H](O)[C@H](O)[C@H]2O)[C@@H](O[C@@H]2O[C@H](CO)[C@@H](O)[C@H](O)[C@H]2O)[C@H]1O [Buddlejasaponin IVb] | 96.5% and 97% | 97.8% | 98.4% | 108% | 98.3% | 102% | 101% | 106% |
